Compound activity from PubChem BioAssay.
OvCa metastasis: inhibitors of ovarian cancer cell adhesion and invasion in omental model; Potency, µM (series often up to 45.8 µM), usual class: inhibitors; SKOV3ip1-GFP adhesion/invasion on 3D omental model, fluorescence; actives 0.1% (n = 46,000); note: nearly all actives have a fitted effect of over 65% in size
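A 3D layer of primary human omental fibroblasts, mesothelial cells, fibronectin and collagen I, grown 48 hr, received SKOV3ip1-GFP cells in serum-free medium plus compounds at 0.36-46 umol/L. After 2 hr RT and 16 hr 37 C, fixed adherent GFP cells were counted; normalized to DMSO and tomatine.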
S16 viability: cytotoxicity in S16 Pmp22-F2sN Schwann cells; actives 0.48% (n = 43,000); S16 Pmp22-F2sN Schwann cells viability, CellTiter-Glo, 24 h; Potency, µM (highest dose often 57.5 µM), hits mostly cytotoxic; note: nearly all actives have a fitted effect of over 65% in size
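S16 Schwann cells carrying the Pmp22-F2sN reporter, seeded in 1536-well format, were exposed to library compounds for 24 h at 37C. Viability was read as CellTiter-Glo luminescence after 15 min at room temperature.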
pS6 MEF inh: inhibitors of mTORC1 signaling in Tsc2-/- p53-/- MEF cells. Tsc2-/- p53-/- MEF, phospho-rpS6 immunofluorescence/PI, 24 h. Potency, µM (top dose mostly 38.3 µM), actives largely listed as inhibitors. actives 0.78% (n = 44,000); note: nearly all actives have a fitted effect of over 50% in size
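Plate MEFs (Tsc2-/-, p53-/-, empty vector) in DMEM/10% FBS; after 24 h add compound, incubate 24 h at 37 degree Celsius; fix in PFA/TX-100, block, stain phospho-rpS6 and 10 uM PI; scan at 488 nm; report % positive cells.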
p53null 32C tox: selectivity test: cytotoxicity in p53 null cells, permissive temperature | H1299-neo p53 null cells, ATP luminescence, 24 h, 32C | Potency, µM (series often up to 46.1 µM), usual class: cytotoxic | actives 0.62% (n = 55,000); note: nearly all actives have a fitted effect of over 55% in size
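Overnight 37C seeding (600 cells/well) of H1299-neo preceded a 24 hr, 32C exposure to compounds up to 46 uM. ATP levels, read by luminescence after 20 min at RT, indicated surviving cells.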
PMP22 txn: modulates PMP22 transcription in S16 Schwann cells; S16 Pmp22-F2sN Schwann cells (luciferase reporters placed in the Pmp22 gene), FLuc/NLuc coincidence luminescence, 24 h; Potency, µM (titrated, usually from 57.5 µM), most hits filed as inhibitors; actives 2% (n = 43,000); AID 1508649; active = clear falling dose curves in both reporters; inconclusive = both reporters move, but less clearly or upward; inactive = either reporter flat; the % is the NLuc reporter signal
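Schwann cells carrying the coincidence reporter were exposed to library compounds for 24 h at 37C, then lysed and read for FLuc and, after quenching, NLuc luminescence on a CCD imager.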
p53null 39C tox: kills p53 null cells at the nonpermissive temperature | actives 0.97% (n = 55,000) | H1299 p53-null (neo) cells, 39C, ATPlite viability, 24 h | AID 904 | Potency, µM (top dose mostly 46.1 µM), hits mostly cytotoxic; note: nearly all actives have a fitted effect of over 50% in size
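Temperature-shift cytotoxicity format: compound titrations on p53-null or A138V-expressing H1299 cells held 24 hr at 39C, cell ATP then measured, AC50 from Hill model.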
A number is an active result; – = inactive; ? = inconclusive; · = not tested or not shown; [ ] = remark or other dose. A selection: hits, their analogues and other compounds. The true share with any hit is near 3.1%. Unless noted, calls come from the whole dose curve; as a rule, active = well fitted curve in the direction sought with a large enough effect; inconclusive = small, poorly fitted or top-dose-only effect, or another doubt; inactive = no such curve, though single readings can be large; an effect the other way counts as inactive or inconclusive.

SMILES	OvCa metastasis	S16 viability	pS6 MEF inh	p53null 32C tox	PMP22 txn	p53null 39C tox
CCC(C)CCCCC(=O)N[C@@H](CCN)C(=O)NC(C(=O)N[C@H](CCN)C(=O)N[C@@H]1CCNC(=O)C([C@@H](C)O)NC(=O)[C@@H](CCN)NC(=O)[C@@H](CCN)NC(=O)[C@@H](CC(C)C)NC(=O)[C@H](Cc2ccccc2)NC(=O)[C@H](CCN)NC1=O)[C@@H](C)O (stereo partly specified)	–	·	·	·	·	·
O=C(CCS(=O)(=O)c1nc(-c2ccc3c(c2)OCO3)cc(C(F)(F)F)n1)Nc1ccccc1F	?	–	–	–	?	–
CC(=O)O[C@@]12CO[C@H]1C[C@H](O)[C@@]1(C)C(=O)[C@H](O)C3=C(C)[C@@H](OC(=O)C(O)[C@@H](NC(=O)OC(C)(C)C)c4ccccc4)C[C@@](O)([C@@H](OC(=O)c4ccccc4)[C@@H]21)C3(C)C (stereo partly specified)	–	·	·	·	·	·
Cc1nc2c(-c3ccccc3)c(C)[nH]n2c(=O)c1Cc1ccc(C(C)C)cc1	?	8.9µM	–	·	?	·
Cc1ccc(Cc2c(C)nc3c(-c4ccccc4)c(C)[nH]n3c2=O)cc1	–	?	–	·	?	·
Cc1cc(Nc2ncnc3ccc(-c4ccc(CNCCS(C)(=O)=O)o4)cc23)ccc1Oc1ccn2ncnc2c1	–	·	·	·	·	·
COc1ccc(NC(=O)CSc2nc3ccccc3nc2N2CCOCC2)c(OC)c1	–	–	–	–	–	?
COc1ccc(NC(=O)C(=O)NCC(c2cccnc2)N2CCc3ccccc3C2)cc1 (stereo unspecified)	–	–	–	13µM	–	20µM
COc1cccc(C(=O)Nc2nc3c(s2)CCCC3)c1	–	–	–	13µM	?	5µM
CCN(CC)S(=O)(=O)c1ccc2c(c1)c(=O)c(C(=O)NCc1ccccc1Cl)cn2C	–	–	–	?	?	5µM
O=S(=O)(c1cccc(Cl)c1)n1c(/C=C/c2ccccc2Cl)nc2ccccc21	–	13µM	–	1.3µM	?	2.8µM
Cc1ccc(CNC(=O)Cn2c(SCC(=O)Nc3ccc(F)cc3)nc3ccccc32)cc1	–	?	?	?	?	12.6µM
Cc1ccc(C)c(NC(=O)Cn2nnc(C(=O)NCc3ccco3)c2N)c1	–	?	–	–	10.1µM	–
COc1ccccc1Nc1nn2c(=O)c3ccc(C(=O)NCc4ccc(F)cc4)cc3nc2s1	–	14.1µM	–	–	4.59µM	3.98µM
O=C(Nc1ccc2oc(=O)ccc2c1)c1cc2ccccc2o1	·	·	·	–	·	–
Cc1nc2c(C(=O)NCCc3ccc(Cl)cc3)c[nH]n2c(=O)c1Cc1ccc(Cl)cc1	–	–	–	?	–	20µM
Cc1oc(-c2nc3ccccc3n2C)cc1C(=O)c1ccccc1	·	·	·	6.31µM	·	11.2µM
COCCNC(=O)c1nn(-c2ccc(C)cc2)c(=O)c2c1c1ccccc1n2C	–	?	–	–	?	–
COc1ccc(S(=O)(=O)NCC(c2cccs2)S(=O)(=O)c2ccccc2)cc1OC (stereo unspecified)	–	?	–	–	?	–
CCN1CCc2nc3sc(C(=O)Nc4cccc(Cl)c4C)c(N)c3cc2C1	–	?	?	–	12µM	?
Cc1cc(NC(=O)c2ccco2)cc(-c2nc3cc(Cl)ccc3o2)c1O	–	–	12µM	?	?	?
Cc1ccc(CNC(=O)c2ccc(Cn3c(=O)c4ccccc4n(CC(=O)Nc4ccc(C)cc4)c3=O)cc2)cc1	–	?	–	–	?	–
Cc1cccc(Nc2nc(Nc3cccc(C)c3)nc(N3CCOCC3)n2)c1	–	–	1.2µM	–	?	–
CC[C@H]1OC(=O)[C@H](C)[C@@H](O[C@H]2C[C@@](C)(OC)[C@@H](O)[C@H](C)O2)[C@H](C)[C@@H](O[C@@H]2O[C@@H](C)C[C@H](N(C)C)[C@@H]2O)[C@](C)(O)C[C@@H](C)C(=O)[C@H](C)[C@@H](O)[C@]1(C)O	–	·	·	·	·	·
O=C(NCCc1ccccc1Cl)c1ccc(Cn2c(=O)c3cccn3c3cccnc32)cc1	?	–	–	?	?	10µM
SMILES	OvCa metastasis	S16 viability	pS6 MEF inh	p53null 32C tox	PMP22 txn	p53null 39C tox
CC(C)OC(=O)[C@H](C)N[P@](=O)(OC[C@H]1O[C@@H](n2ccc(=O)[nH]c2=O)[C@](C)(F)[C@H]1O)Oc1ccccc1	–	·	·	·	·	·
COc1ccc2cc(-c3nc4ccc(C(=O)O)cc4[nH]3)c(=O)oc2c1	–	–	–	1.6µM	–	–
CCCCCN1C(C(=O)c2ccccc2)=C(OC(=O)CC)c2ccccc2S1(=O)=O	–	?	–	?	?	?
Cc1cccc(NC(=O)Cn2cc(C(=O)C3CCCCC3)c3ccccc32)c1C	–	?	–	–	10µM	–
Cc1nc2c(C(=O)NCCc3ccccc3)c[nH]n2c(=O)c1Cc1ccccc1F	–	–	–	16µM	–	?
COC(=O)c1c(-c2ccc(Cl)cc2)noc1N1CCN(c2ccc(C(C)=O)cc2)CC1	–	?	–	–	2.7µM	–
Cc1cn2c(-c3cn[nH]c3)cnc2c(Nc2ccc(C(=O)N3CCNCC3)cc2F)n1	–	·	·	·	·	·
CCOc1ccc(CCNC(=O)Cn2c(-c3cccs3)cc3ccccc32)cc1OCC	–	–	–	–	?	–
O=S(=O)(c1ccc(-c2csc(=Nc3ccc(F)cc3)n2CCCCCCO)cc1)N1CCCC1	–	17.8µM	?	–[9.22 µM]	8.8µM	?
CC(C)(C)Cn1c(N)nc2ccc(-c3[nH]c(C(C)(C)C)nc3-c3ccc(F)cc3)nc21	–	·	·	·	·	·
COc1ccc(S(=O)(=O)NCC(c2ccco2)S(=O)(=O)c2ccc(C)cc2)cc1F (stereo unspecified)	–	?	–	–	?	–
Cc1ccc(CNC(=O)C(=O)NCC(c2ccco2)S(=O)(=O)c2cccs2)cc1 (stereo unspecified)	–	–	–	–	–	–
CCN1CCN(c2cc(C)c3cc(NC(=O)/C=C/c4ccc(OCCC(C)C)cc4)ccc3n2)CC1	–	?	4.1µM	–	?	?
O=C(NCCc1ccccc1)c1ccc2c(c1)nc1n2CCOC1	–	–	–	7.9µM	–	10µM
CCN(CC)c1cc(C)c2cc(NC(=O)/C=C/c3cc(OC)c(OC)c(OC)c3)ccc2n1	?	?	18µM	?	?	22µM
CCN1CCN(c2cc(C)c3cc(NC(=O)/C=C/c4ccc(C)cc4)ccc3n2)CC1	?	?	18µM	?	?	?
Cc1cc(S(=O)(=O)NCC(c2ccco2)S(=O)(=O)c2cccs2)ccc1F (stereo unspecified)	–	10µM	–	–	8.97µM	–
Cc1cccc(N2CCN(C(=O)c3cccc(-n4c(C)nc5cccnc54)c3)CC2C)c1 (stereo unspecified)	–	–	–	–	?	–
COc1ccc(/C=C\c2onc(C)c2S(=O)(=O)N2CCC(C(=O)Nc3ccc(Cl)cc3)CC2)cc1	–	–	–	–	–	10µM
COc1ccc(NC(=O)c2cccc(NC(=O)C(C)C)c2)c([N+](=O)[O-])c1	·	·	·	–	·	·
O=C(Oc1ccc(Cl)cc1)c1cc(-c2ccc3c(c2)OCCO3)on1	–	–	–	–	–	–
COc1ccc(-c2nc3cc(NC(=O)Cc4ccc(Cl)cc4)ccc3o2)cc1OC	–	–	4.14µM	?	?	10µM
COc1ccc(C(=O)Nc2ccc3c(c2)OCCO3)cc1	·	·	·	11µM	·	11µM
O=C(NCc1ccccc1)c1csc(Nc2ccncn2)n1	–	·	·	·	·	·
O=C(O)Cn1nnc(-c2cc(N3CCC(Oc4cc(F)ccc4Br)CC3)no2)n1	–	·	·	·	·	·
CS(=O)(=O)Oc1ccc2c(NC(N)=O)c(C(=O)c3ccc(Cl)cc3Cl)oc2c1	–	·	·	·	·	·
